According to PubChem BioAssay (NCI):
About 83,000 compounds went through this panel and 20% of them were active in at least one assay; those are over-represented in the sample as a whole.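 Negative percent growth values reflect cell death: -40 means 40% of the cells present at the start died, and -100 means all died.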 Unmarked numbers belong to inactive results. Activity calls are given as the source filed them. How the source made its calls: active means growth percent below 10; inactive means the rest.

What was measured:
Assay in all cases: NCI-60 one-dose screen, 48 h (100 = growth as untreated, 0 = no growth, -100 = all killed)
Details in all cases: 10 µM unless noted
SK-MEL-2 melanoma = test system: SK-MEL-2 melanoma
EKVX NSCLC = test system: EKVX NSCLC
SN12C renal = test system: SN12C renal
UO-31 renal = test system: UO-31 renal
TK-10 renal = test system: TK-10 renal
ACHN renal = test system: ACHN renal
A498 renal = test system: A498 renal
CCRF-CEM leukemia = test system: CCRF-CEM leukemia
MOLT-4 leukemia = test system: MOLT-4 leukemia
SR leukemia = test system: SR leukemia
RPMI-8226 leukemia = test system: RPMI-8226 leukemia
OVCAR-8 ovarian = test system: OVCAR-8 ovarian
OVCAR-5 ovarian = test system: OVCAR-5 ovarian
OVCAR-4 ovarian = test system: OVCAR-4 ovarian
SK-OV-3 ovarian = test system: SK-OV-3 ovarian
IGROV1 ovarian = test system: IGROV1 ovarian
OVCAR-3 ovarian = test system: OVCAR-3 ovarian
HS 578T breast = test system: HS 578T breast
NCI/ADR-RES ovarian = test system: NCI/ADR-RES ovarian
T-47D breast = test system: T-47D breast

SMILES	growth (SK-MEL-2 melanoma)	growth (EKVX NSCLC)	growth (SN12C renal)	growth (UO-31 renal)	growth (TK-10 renal)	growth (ACHN renal)	growth (A498 renal)	growth (CCRF-CEM leukemia)	growth (MOLT-4 leukemia)	growth (SR leukemia)	growth (RPMI-8226 leukemia)	growth (OVCAR-8 ovarian)	growth (OVCAR-5 ovarian)	growth (OVCAR-4 ovarian)	growth (SK-OV-3 ovarian)	growth (IGROV1 ovarian)	growth (OVCAR-3 ovarian)	growth (HS 578T breast)	growth (NCI/ADR-RES ovarian)	growth (T-47D breast)
CC(=O)Oc1ccc(O)cc1	87.2%	103%	99.9%	91.2%	112%	97.8%	100%	64.3%	4.64% (active)	87.7%	69.5%	90%	115%	105%	110%	107%	111%	105%	91.6%	118%
O=C(/C(=C/c1ccc([N+](=O)[O-])cc1)SCc1ccc(F)cc1)c1ccc(Cl)cc1	88.5%	57.7%	56%	44.8%	97.2%	60.7%	70.9%	6.19% (active)	7.7% (active)	0.0981% (active)	-16% (active)	66.2%	95%	57.8%	74.8%	53.8%	70.5%	27.1%	53%	49.3%
O=C1C(=O)c2c(nc3ccc(Br)cn23)-c2ccccc21	-73.5% (active)	-71.4% (active)	-89% (active)	-100% (active)	-100% (active)	-100% (active)	39.4%	-32.5% (active)	-55.1% (active)	-27.6% (active)	-47.6% (active)	-90.7% (active)	-76.9% (active)	-95.1% (active)	-97.6% (active)	-51.5% (active)	-51.4% (active)	-52.2% (active)	-31.4% (active)	-59.8% (active)
N#Cc1c(-c2ccc(F)cc2)nc(N/N=C/c2c[nH]c3ccccc23)nc1N1CCOCC1	53.4%	56.1%	82.2%	34.5%	89.9%	43.4%	25.6%	40.5%	22%	6.49% (active)	33.5%	58%	94.8%	80.4%	92.6%	65.1%	65.9%	34.4%	61%	76.4%
COc1ccc2nc3nc4ccc[nH]c4cc3c2c1	108%	67.6%	89.7%	61.5%	82.2%	76%	94.4%	97.5%	93.6%	43.6%	82.9%	96.6%	115%	92.2%	89%	69.6%	91.8%	92.5%	96.1%	38.3%
Nc1c(C(=O)Nc2ccccn2)sc2nc3c(cc12)CCCCCC3	11.5%	31.8%	39.2%	35.5%	35.7%	36.1%	15%	5.58% (active)	16.3%	7.99% (active)	5.43% (active)	19.3%	46.6%	23.6%	19%	28.9%	-44.5% (active)	18.9%	18.8%	23.4%
C=C1C(=O)O[C@H]2[C@H]1CC/C(COC(=O)NCC(=O)Nc1ccc(OC)c(C(N)=O)c1O)=C\CC[C@@]1(C)O[C@@H]21	77.5%	85.1%	37.9%	82.7%	47.2%	75.3%	86.4%	-15.8% (active)	41.8%	12.6%	2.96% (active)	75.3%	102%	68.3%	100%	21.6%	25.7%	89.3%	104%	34.4%
CCOC(=O)C1=C(C)n2nc(CC#N)c(C#N)c2NC1c1ccc(CC)cc1 (stereo not given)	106%	82.4%	100%	65.4%	109%	98.7%	104%	101%	104%	104%	102%	104%	99.8%	93.2%	98.2%	69.9%	99.2%	115%	96.9%	94.9%
Nc1ccc2c(c1)C(=O)C(=O)c1c-2nc2ccccn12	-32.1% (active)	31.5%	-81% (active)	-40.8% (active)	115%	-58.8% (active)	-19.3% (active)	13.6%	-32.8% (active)	2.06% (active)	14.7%	8.18% (active)	-47.4% (active)	-95.4% (active)	30.7%	-40.3% (active)	-19.8% (active)	-6.56% (active)	11.7%	-53.5% (active)
COc1ccc(NC(=O)c2ccc(Nc3ncnc4[nH]c(C)c(C)c34)cc2)cc1	99.2%	102%	95.6%	97.5%	93.7%	107%	92.7%	112%	95.1%	89.3%	111%	98.9%	108%	126%	109%	110%	103%	113%	103%	89.2%
O=S(=O)(O)c1ccc(N=NSc2ccc3ccccc3c2)cc1	92.4%	99.4%	107%	71%	103%	95.3%	107%	89.8%	94.2%	104%	91.7%	108%	106%	101%	112%	93.2%	98.6%	98.7%	96.4%	82.2%
O=C1CCC23OC(c4ccccc4N12)C(O)C(O)C3O (stereo not given)	94.7%	107%	103%	86.9%	89.1%	109%	104%	101%	98.3%	112%	103%	99.3%	110%	105%	117%	98.2%	96.3%	105%	101%	110%
Cc1nc2sc(C(=O)Nc3ccccc3Cl)c(N)c2cc1C(C)O (stereo not given)	75%	89%	89.4%	96.3%	81.7%	96.2%	70.7%	79.5%	64%	33.2%	88.1%	95%	97.8%	97.9%	78.7%	92.9%	88.8%	88.1%	71.7%	86.4%
CN(C)CCCn1c2c(c3cc(-c4ccco4)ccc3c1=O)C(=O)c1ccccc1-2	117%	81.4%	51.9%	51.6%	66.3%	48.5%	93.7%	36.2%	10.9%	-40.2% (active)	46.3%	48%	104%	53%	93.1%	52.2%	72%	79.9%	53.6%	49.2%
C=C(C)[C@@H]1CC[C@]2(C(=O)O)CC[C@]3(C)[C@H](CC[C@@H]4[C@@]5(C)C[C@@H](CC#Cc6ccccc6)C(=O)C(C)(C)[C@@H]5CC[C@]43C)[C@@H]12	61.1%	28.6%	43.7%	28.9%	33.3%	23.8%	32.9%	24.9%	22.3%	38%	15.3%	26.5%	65.4%	41.3%	42.9%	61.1%	17.9%	55.4%	42.1%	22.5%
Cc1cccc(NC(=O)c2sc3nc4c(cc3c2N)CN(Cc2ccccc2)CC4)c1C	30.3%	44.1%	43.6%	51%	59%	52.9%	-0.165% (active)	13.9%	22.5%	25.5%	26.8%	34.3%	57.4%	61.7%	42.2%	48.5%	-21.3% (active)	30.8%	20.2%	53%
